Screens from PubChem.
The list is not random: actives were taken first. Their share in the collection is about 2.4%.
PLCg1 inh = PLC-gamma1 enzyme inhibitors, primary screen, biochemical, fluorescence, purified enzyme. fluorogenic substrate. inhibition, % at 12.2 µM. 0.84% of 370,000 active. AID 720700, 2013
Target sequence (P19174 whole entry, looked up): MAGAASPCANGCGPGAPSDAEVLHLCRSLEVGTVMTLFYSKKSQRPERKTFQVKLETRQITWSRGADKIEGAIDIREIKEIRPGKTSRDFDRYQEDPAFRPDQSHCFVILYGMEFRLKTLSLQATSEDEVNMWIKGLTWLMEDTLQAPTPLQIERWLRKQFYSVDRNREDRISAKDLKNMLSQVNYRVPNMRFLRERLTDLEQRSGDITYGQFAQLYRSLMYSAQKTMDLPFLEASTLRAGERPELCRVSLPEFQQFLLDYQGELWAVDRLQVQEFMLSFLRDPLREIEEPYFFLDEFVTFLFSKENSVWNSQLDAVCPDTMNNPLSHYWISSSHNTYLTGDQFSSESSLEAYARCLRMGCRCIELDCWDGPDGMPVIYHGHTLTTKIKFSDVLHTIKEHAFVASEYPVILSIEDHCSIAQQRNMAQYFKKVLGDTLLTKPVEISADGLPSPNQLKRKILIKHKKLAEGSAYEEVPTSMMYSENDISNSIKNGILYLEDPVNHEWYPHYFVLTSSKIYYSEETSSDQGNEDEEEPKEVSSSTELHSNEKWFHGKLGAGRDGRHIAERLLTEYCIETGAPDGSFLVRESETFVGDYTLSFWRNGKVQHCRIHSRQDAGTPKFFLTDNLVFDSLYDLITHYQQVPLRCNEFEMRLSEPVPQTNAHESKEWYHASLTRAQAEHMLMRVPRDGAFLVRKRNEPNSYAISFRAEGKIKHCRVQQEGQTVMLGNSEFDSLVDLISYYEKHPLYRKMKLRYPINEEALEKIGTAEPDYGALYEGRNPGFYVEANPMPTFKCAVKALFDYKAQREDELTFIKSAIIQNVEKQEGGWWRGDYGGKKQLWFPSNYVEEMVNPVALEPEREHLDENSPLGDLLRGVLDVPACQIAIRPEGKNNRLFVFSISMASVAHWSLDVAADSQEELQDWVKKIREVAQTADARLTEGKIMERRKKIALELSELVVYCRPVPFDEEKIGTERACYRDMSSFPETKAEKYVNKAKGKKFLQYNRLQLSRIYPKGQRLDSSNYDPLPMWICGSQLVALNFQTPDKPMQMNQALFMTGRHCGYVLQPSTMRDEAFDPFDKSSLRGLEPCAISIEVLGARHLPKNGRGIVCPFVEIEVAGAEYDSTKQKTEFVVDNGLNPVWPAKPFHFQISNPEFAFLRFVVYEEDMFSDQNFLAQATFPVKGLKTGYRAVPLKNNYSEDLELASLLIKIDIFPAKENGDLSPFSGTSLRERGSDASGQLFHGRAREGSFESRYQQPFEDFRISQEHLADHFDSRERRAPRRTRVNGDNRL
UHRF1 MBD2 ctr = UHRF1 methylated DNA binding inhibitors, primary screen, counter-screen for MBD2 inhibitor project, biochemical, TR-FRET, human UHRF1, single concentration; E3 ubiquitin-protein ligase UHRF1 (Homo sapiens), Q96T88; inhibition, % at 4.4 µM; UHRF1 binding to methylated oligo; 0.75% of 370,000 active; AID 687016, 2013; in the data active = inhibition above about 21%;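 also: UHRF1 SRA domain binding a hemimethylated CpG hairpin DNA probe; 0% = median of test compound wells and 100% = reference inhibitor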
MBD2 inh = inhibitors of MBD2 binding to methylated DNA, primary screen, biochemical, TR-FRET, DNA-binding domain, human | Methyl-CpG-binding domain protein 2 (Homo sapiens), Q9UBB5 | MBD2 binding to methylated oligonucleotide | 0.31% of 370,000 active | inhibition, % at 4.4 µM; in the data active = inhibition above about 13%
PLCb3 inh = human PLC-beta3 inhibitors, primary screen, biochemical, fluorescence | Purified PLC-beta3, fluorogenic substrate | inhibition, % at 12.2 µM | AID 720704, 2013 | 0.18% of 370,000 active | 1-phosphatidylinositol 4,5-bisphosphate phosphodiesterase beta-3 (Homo sapiens), Q01970; in the data active = inhibition above about 11%;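 also: 0% = median of compound wells on plate and 100% = full blocker control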
LEDGF integ inh = blockers of LEDGF/p75-dependent integrase strand transfer – biochemical, TR-FRET, high throughput, primary screen; inhibition, % at 3.7 µM; 0.64% of 370,000 active; HIV-1 integrase (with human LEDGF/p75); TR-FRET IN-LEDGF/p75 DNA integration, Eu/Cy5;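 active = inhibition above the screen-wide mean plus 3 SD, cut at about 13% in these data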;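 also: signal is the Cy5 over europium emission ratio at 671 and 618 nm; 0% = plate median of compound wells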
PLCg1 ctr = PLC-gamma1 enzyme inhibitors, counter-screen for PLC-beta3 inhibitor project, biochemical, fluorescence | shares compounds with PLCg1 inh | purified PLC-gamma1, fluorogenic substrate | inhibition, % at 12.3 µM | 3.1% of 3,300 active
PLCbeta3 conf = PLC-beta3 inhibitor confirmation, biochemical, fluorescence, purified enzyme; shares compounds with PLCg1 inh; fluorogenic substrate fluorescence; inhibition, % at 12.3 µM; 1% of 3,300 active; in the data active = inhibition above about 11%
An asterisk follows results filed as active; i = inactive; . = no result shown. Rule as the data show it, unless noted: active = inhibition above about 9.5%; inactive = the rest.

SMILES	PLCg1 inh	UHRF1 MBD2 ctr	MBD2 inh	PLCb3 inh	LEDGF integ inh	PLCg1 ctr	PLCbeta3 conf
CCNc1nc(OC)nc(N2CCC(Cc3ccccc3)CC2)n1	3.6	-0.5	-9.1	10.9*	0.5	-3.6	-4.5
CCN(CC)S(=O)(=O)c1ccc(/C=C/C(=O)Nc2ccccc2N2CCOCC2)cc1	9.6*	1.8	-1.5	-2.3	-0.1	4.3	-7.4
Cc1cc(NC(=O)COc2cc(F)cc(F)c2)n(-c2ccccc2)n1	-1.5	-4.8	-5.0	1.6	-0.8	.	.
COc1ccc(CCNC(=O)c2ccc(OC)c(OC)c2)cc1OC	-1.3	2.1	0.1	-1.6	-2.5	.	.
CSCCC(NC(=O)C12CC3CC(CC(C3)C1)C2)C(=O)OCC(=O)c1ccc(C)cc1 (stereo not drawn)	10.6*	2.4	-5.5	-25.5	1.0	-1.2	-2.5
CCOC(=O)c1c(C)nc2c(c1-c1cc(OC)c(OC)c(OC)c1)C(=O)c1ccccc1-2	12.5*	4.6	1.6	7.0	-0.1	-1.4	-3.5
COc1ccc(/C=C/S(=O)(=O)NCc2ccc(F)cc2)c(CNC(=O)OC(C)(C)C)c1	0.5	1.6	2.6	-4.7	-5.5	.	.
Cc1ccc(NC(=O)C2CCCN(c3nnc(-n4cccc4)s3)C2)cc1C (stereo not drawn)	2.7	3.8	9.2	-4.4	1.0	.	.
COc1cc(OC)nc(Nc2nc(C(N)CCc3ccccc3)cs2)n1 (stereo not drawn)	10.5*	-1.7	-2.8	2.5	8.7	-9.4	-3.5
O=c1c2ccccc2sn1-c1ccc(F)cc1	1.3	10.0	6.2	0.2	-0.5	.	.
CCN(CC)S(=O)(=O)c1ccc(NS(=O)(=O)c2ccc(F)cc2)cc1	0.9	0.1	2.3	-3.8	-0.2	.	.
CC(C)=CCC[C@@]1(C(=O)O)[C@@H]2C/C=C(\C)CC/C=C(\C)CC[C@H]1[C@]1(CC2)CO1	1.2	2.5	2.8	-1.2	3.6	.	.
O=C(C1CCCN(S(=O)(=O)c2cccc3nonc23)C1)N1CCN(c2ccccc2Cl)CC1 (stereo not drawn)	14.0*	2.7	-5.0	7.2	2.1	-0.9	3.6
COc1cccc(/C=C2\CC3(OC(=O)c4ccc(F)cc4)CCCN2C3)c1 (stereo not drawn)	-3.9	-0.5	3.8	-4.0	0.5	.	.
O=C(CN1C(=O)NC2(CCCC2)C1=O)N1CCN(S(=O)(=O)c2cc(Cl)ccc2Cl)CC1	10.3*	5.9	0.2	-15.1	-2.5	-3.6	-5.1
S=c1[nH]nc(-c2ccco2)n1-c1ccccc1Cl	-0.8	-3.5	-0.3	0.6	-0.2	.	.
COc1ccccc1N1CC(C(=O)Nc2ccc(N3CCOCC3)cc2)CC1=O (stereo not drawn)	11.0*	0.9	-4.1	2.4	1.3	-5.8	-3.1
C[C@@H]1CCCCO[C@@H](CN(C)S(=O)(=O)c2ccccc2)[C@@H](C)CN([C@H](C)CO)C(=O)c2cc(NS(=O)(=O)c3ccc(F)cc3)ccc2O1	16.6*	1.9	-0.8	8.1	0.8	-1.8	-5.5
CC(C)N(C(=O)Cn1c(SCC(=O)NC2CC2)nc2ccccc21)C(C)C	1.3	-1.1	1.9	-2.4	-4.5	.	.
Cc1cc(NC(=O)c2cccs2)ccc1NC(=O)Cc1ccccc1	-3.1	-1.3	-0.3	2.8	-0.8	.	.
CN(NC(=O)NN(C)C(=O)c1ccccc1)C(=O)c1ccccc1	4.8	0.2	1.3	3.2	4.4	.	.
CCCCCCN1CCS(=O)(=O)N(Cc2ccc(C)cc2)C(C(=O)OC)C1 (stereo not drawn)	-1.4	-2.2	1.1	-0.3	-3.1	.	.
Cc1cc(C)c(C)c(S(=O)(=O)N2CCC(C(=O)NCc3cccs3)CC2)c1C	11.6*	0.5	4.6	2.2	6.3	-8.7	-5.0
CCn1c(=O)n(CC(=O)N2CCOCC2)c(=O)c2ccccc21	-4.7	-0.1	-3.3	-6.5	-1.8	.	.
CC1(C)c2ccccc2-c2nc3ccccc3cc2C1O (stereo not drawn)	10.8*	2.4	-2.2	-2.2	9.4	-9.0	-10.3
SMILES	PLCg1 inh	UHRF1 MBD2 ctr	MBD2 inh	PLCb3 inh	LEDGF integ inh	PLCg1 ctr	PLCbeta3 conf
CCOc1ccc(C(=O)NCC(C)C)cc1	4.4	-0.5	-4.1	3.6	1.7	.	.
C=CCN(CC#CC1=CCCCC1)Cc1ccccc1	0.5	0.4	-9.8	3.9	6.1	.	.
COc1ccc(-n2c(SCC(=O)Nc3ccccc3)nnc2-c2ccoc2C)cc1	2.9	0.8	2.2	2.6	0.9	.	.
CCCCCCCCN1C(=O)[C@@H](CC(=O)NCCC(C)C)C[C@@]2(C(=O)OC)C1=C[C@H](COCc1ccccc1)O[C@@H]2C	-4.0	-0.8	1.5	0.2	-0.5	.	.
CCOc1cc(CN2CCN(c3cccc(C(F)(F)F)c3)CC2)ccc1O	9.7*	1.8	-0.7	5.9	3.1	-2.1	2.9
CCOC(=O)c1cnn(-c2nc(-c3ccccc3F)cs2)c1C(F)(F)F	9.8*	1.6	-0.5	8.5	7.8	-101.7	-96.1
CS(=O)(=O)N1CCN(c2ccc(NC(=O)C(c3ccccc3)c3ccccc3)cc2)CC1	9.6*	-1.8	-2.1	6.2	5.3	-7.2	-4.7
CCn1c(O)c(N=NC(=O)c2ccc(CSc3nncn3C)cc2)c2ccccc21	11.2*	-3.1	-7.5	9.1	0.4	-2.4	1.5
C[C@@H](NC(=O)CN1C(=O)c2ccccc2S1(=O)=O)c1ccccc1	-0.2	4.4	4.3	-11.3	-0.3	.	.
Cc1cccc(NC2=CC(=O)CC(C)(C)C2)c1C	9.8*	7.1	2.5	5.6	2.8	6.2	1.1
COc1cc(-n2c(C)nc3cc(C(=O)N4CCCCC4)ccc32)cc(OC)c1OC	0.3	-0.6	0.7	-2.2	-0.2	.	.
Clc1cccc(OCCn2cncn2)c1Cl	1.0	-0.7	0.3	1.1	-1.1	.	.
CC(=O)OCC1OC(n2ccc(=O)[nH]c2=O)C(O)C1O (stereo not drawn)	3.8	1.4	-2.0	2.9	1.9	.	.
C=CCN(Cc1ccc2c(c1)OCO2)C(C#CCCCC)C(C)C (stereo not drawn)	0.7	-1.2	2.3	2.6	-6.8	.	.
COc1ccc(OC)c(NC(=O)CCC(=O)Nc2nnc(C(C)C)s2)c1	12.4*	0.4	-2.6	-2.0	7.2	-8.4	-3.8
CS(=O)(=O)/C(C#N)=C/c1cccn1S(=O)(=O)c1ccccc1	-3.4	2.4	4.2	-7.8	-2.1	.	.
CC(CCN1CCC(C(O)(c2ccccc2)c2ccccc2)CC1)Oc1cccc(C(F)(F)F)c1 (stereo not drawn)	4.0	-0.7	-4.1	4.0	-2.8	.	.
O=C1NC(=S)S/C1=C\c1cc(Cl)ccc1Cl	10.8*	-7.5	-1.4	2.8	5.3	-4.2	-5.8
